Source: PubChem BioAssay (EPA / NIEHS)
“And” between values parts separate entries of the source, which are not always exact repeats. Equal entries are not always repeated. The source made the active and inactive calls. Rule for the calls: active = hit-call score of the fitted dose curve at least 0.9, where 1 is the maximum; inactive = score below 0.9.

experiment: BSK_3C_uPAR: BioMAP Diversity Plus: 3C Assay for Urokinase-type plasminogen activator receptor (uPAR) Biomarker Activity (AID 2282998); conditions: BioMAP 3C HUVEC, uPAR biomarker ELISA; actives raise or lower the signal
Method in brief: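 Cell-surface uPAR on HUVEC (3C system) read by ELISA at 24 h post-treatment, with DMSO as baseline and fitting in both directions. Parallel cultures stained with SRB to flag overt cytotoxicity.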

SMILES	outcome	AC50
Cc1cccc2c1ccc1ccccc12	inactive	–
CCCCCCCCCCCCCCCCCC[N+](C)(C)Cc1ccccc1	–	350 nM (active)
COc1cc(OC)nc(NC(=O)NS(=O)(=O)Nc2ccccc2C(=O)N(C)C)n1	inactive	–
O=C(NO)c1ccccc1	inactive	–
O=C(O)C(F)(F)OC(F)(F)C(F)(F)OC(F)(F)C(F)(F)OC(F)(F)C(F)(F)C(F)(F)C(F)(F)F	–	21.3 µM (active) and 23 µM (active)
CC1=NN(c2ccccc2)C(=O)C1	inactive	–
O=C(O)CCC(F)(F)C(F)(F)C(F)(F)C(F)(F)C(F)(F)F	inactive	–
Oc1cc2ccccc2cc1O	inactive	–
NC(=NCCCCCCN=C(N)/N=C(\N)Nc1ccc(Cl)cc1)/N=C(\N)Nc1ccc(Cl)cc1	–	2610 nM (active)
CCC(C)c1ccccc1O (configuration not stated)	inactive	–
O=P(O)(O)CCC(F)(F)C(F)(F)C(F)(F)C(F)(F)C(F)(F)C(F)(F)C(F)(F)C(F)(F)F	inactive	–
O=C(NCc1ncc(C(F)(F)F)cc1Cl)c1c(Cl)cccc1Cl	inactive	–
